From PubChem BioAssay come the findings set out here.

Assay [1] in a line: sensitizers of A549 cells to miR-34 induction, primary screen, imaging, A549 dox-inducible miR-34, nuclei and caspase counts (AID 1347080;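 active means compounds whose cell count with miR-34 switched on is under 0.7 times the count with it off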). The note with it: A549 miR-34 inducible, Hoechst nuclei count, 48 h.
Assay [2] can be described thus: inhibitors of Cryptococcus chitosan production, flow cytometry, Cibacron Brilliant Red staining (AID 1347148).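 Further: compound exposure lasted three days at 37 degrees C.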 The note with it: Cryptococcus neoformans chitosan, stronger effect = lower value; at 10 µM unless noted.
[3] abbreviates: stronger effect = lower value, cell number ratio, induced over uninduced.
[4] abbreviates: measured here: relative caspase fold change +Dox/-Dox.
Where [5] appears, read: measured here: total cells with miR-34 induction, stronger effect = lower value.
Setting [6] is: measured here: total cells without miR-34 induction.

Where “and” joins values, the source holds several entries; their conditions need not be identical. Identical values can stand only once. Calls of active or inactive are those of the source. Unless noted, how the calls were made is not given here. Square brackets hold non-standard residues; d marks the D form. Peptide text beside a SMILES is read from it. * marks the point of attachment. Phe(ol) = N[C@H](CO)Cc1ccccc1; Nle = CCCC[C@H](N)C(=O)O; Boc = CC(C)(C)OC(=O)*; Aib = CC(C)(N)C(=O)O

On to `CN([C@@H](Cc1ccc(OS(=O)(=O)c2cccc3cnccc23)cc1)C(=O)N1CCN(c2ccccc2)CC1)S(=O)(=O)c1cccc2cnccc12`, for which the fold change was 0.962 (inactive) in assay [1] (setting [3]) and 1.57 in assay [1] (setting [4]). Besides, the cell count in assay [1] (setting [5]) came to 5440; in assay [1] (setting [6]), 5650. Further, the fold fluorescence in assay [2] was 3.04 [at 69.3 µM] (inactive).

Turning to `CCCC(=O)Nc1nc2c(ncn2C2O[C@H]3COP(=O)(O)O[C@@H]3[C@@H]2OC(=O)CCC)c(=O)[nH]1` (stereo not given in full), the fold change in assay [1] (setting [3]) was 1.02 (inactive); in assay [1] (setting [4]), 0.664. The cell count is 5430 in assay [1] (setting [5]) and 5330 in assay [1] (setting [6]). The fold fluorescence in assay [2] is 6.9 [at 103 µM] (inactive).

In the case of `CC(=O)NC(C)(C)C(=O)N1CCC[C@H]1C(=O)NC(C)(C)C(=O)N[C@@H](C)C(=O)NC(C)(C)C(=O)N[C@@H](C)C(=O)N[C@@H](CCC(N)=O)C(=O)NC(C)(C)C(=O)N[C@H](C(=O)NC(C)(C)C(=O)NCC(=O)N[C@@H](CC(C)C)C(=O)NC(C)(C)C(=O)N1CCC[C@H]1C(=O)N[C@H](C(=O)NC(C)(C)C(=O)NC(C)(C)C(=O)N[C@@H](CCC(=O)O)C(=O)N[C@@H](CCC(N)=O)C(=O)N[C@H](CO)Cc1ccccc1)C(C)C)C(C)C` (Ac-[Aib]P[Aib]A[Aib]AQ[Aib]V[Aib]GL[Aib]PV[Aib][Aib]EQ[Phe(ol)]), the results for the fold change in assay [1] (setting [3]) and in assay [1] (setting [4]) were 1.08 (inactive) and 1.3, respectively. Further, the values for the cell count in assay [1] (setting [5]) and in assay [1] (setting [6]) were 1460 and 1350, respectively. Moreover, the fold fluorescence in assay [2] is 7.73 [at 25.5 µM] (inactive).

As for `c1ccc(CN(CCN(Cc2ccccn2)Cc2ccccn2)Cc2ccccn2)nc1`, the fold change in assay [1] (setting [3]) is 0.775 (inactive); in assay [1] (setting [4]), 2.99. Besides, the figures for the cell count in assay [1] (setting [5]) and in assay [1] (setting [6]) were 418 and 538, respectively. Also, the fold fluorescence in assay [2] is 9.33 [at 117.8 µM] (inactive).

Turning to `CC(C)C[C@@H](/C=C/S(C)(=O)=O)NC(=O)[C@H](CC(C)C)NC(=O)[C@H](CC(C)C)NC(=O)OCc1ccccc1`, the fold change in assay [1] (setting [3]) is 0.878 (inactive); in assay [1] (setting [4]) it was 1.63. For the same compound, the cell count turned out to be 585 in assay [1] (setting [5]) and 666 in assay [1] (setting [6]). Also, in assay [2], the fold fluorescence is 3.84 [at 90.6 µM] (inactive).

Take `COc1ccc([C@H]2Sc3ccccc3N(CCN(C)C)C(=O)[C@H]2OC(C)=O)cc1`: the fold change was 1.07 (inactive) in assay [1] (setting [3]) and 1.13 in assay [1] (setting [4]). Also, the cell count in assay [1] (setting [5]) worked out at 5870; in assay [1] (setting [6]), 5500. Further, in assay [2], the fold fluorescence was 4.51 [at 120.6 µM] (inactive) and 3.48 [at 120.6 µM] (inactive).

Take `CC1(C)Oc2ccc(C#N)cc2[C@@H](OC2=CC(=O)CC2)[C@@H]1O`: the fold change in assay [1] (setting [3]) was 0.927 (inactive); in assay [1] (setting [4]), 1.24. Also, the cell count in assay [1] (setting [5]) was 5940; in assay [1] (setting [6]) it was 6400. In addition, in assay [2], the fold fluorescence is 3.79 [at 167 µM] (inactive).

In the case of `CCCCC/C=C\C\C=C/C=C/C=C/[C@@H](SC[C@H](N)C(=O)O)[C@@H](O)CCCC(=O)O`, the fold change in assay [1] (setting [3]) was 1.09 (inactive); in assay [1] (setting [4]), 1.02. Also, the figures for the cell count in assay [1] (setting [5]) and in assay [1] (setting [6]) were 6150 and 5660, respectively. Moreover, the fold fluorescence in assay [2] was 3.87 [at 1 µM] (inactive).

With `CC(C)[C@H](NC(=O)CNC(=O)OC(C)(C)C)C(=O)N[C@H](C=O)C(C)C` (Boc-Gly-Val-Val-aldehyde), the fold change in assay [1] (setting [3]) is 0.895 (inactive); in assay [1] (setting [4]), 1.12. Besides, the cell count turned out to be 5740 in assay [1] (setting [5]) and 6410 in assay [1] (setting [6]). The fold fluorescence in assay [2] is 10.2 [at 139.9 µM] (inactive).

For the compound `Nc1cc(N2CCCCC2)nc(N)[n+]1OS(=O)(=O)[O-]`, the fold change in assay [1] (setting [3]) is 0.999 (inactive); in assay [1] (setting [4]), 1.39. Besides, the cell count in assay [1] (setting [5]) amounted to 5860; in assay [1] (setting [6]), 5870. Besides, in assay [2], the fold fluorescence is 3.52 [at 172.8 µM] (inactive).

As for `CCCCC[C@@H](O)/C=C/[C@H]1[C@H](C/C=C\CCCC(=O)O)C(=O)C[C@@H]1O`, the fold change in assay [1] (setting [3]) is 0.916 (inactive); in assay [1] (setting [4]), 0.858. For the same compound, the cell count in assay [1] (setting [5]) is 4850; in assay [1] (setting [6]), 5300. The fold fluorescence in assay [2] is 3.88 (inactive).

Regarding `CCCCCCCCCCCCCCCCCCc1ccc(C(=O)/C=C/C(=O)O)cc1`, the fold change in assay [1] (setting [3]) was 0.918 (inactive); in assay [1] (setting [4]) it was 0.873. Moreover, the cell count came out at 5110 in assay [1] (setting [5]) and 5560 in assay [1] (setting [6]). Also, in assay [2], the fold fluorescence is 13.3 [at 116.6 µM] (inactive).

Regarding `CCCC[C@@H](C)/C=C(C)/C=C(\C)C(=O)NC1=C[C@@](O)(/C=C/C=C/C=C/C(=O)NC2=C(O)CCC2=O)[C@@H]2O[C@@H]2C1=O`, the fold change was 1.01 (inactive) in assay [1] (setting [3]) and 1.03 in assay [1] (setting [4]). Moreover, the cell count turned out to be 1310 in assay [1] (setting [5]) and 1290 in assay [1] (setting [6]). In addition, the fold fluorescence in assay [2] was 7.73 [at 90.8 µM] (inactive).

Regarding `CCCCC/C=C\C/C=C\CCCCCCCC(=O)O[C@@H](CO)COC(=O)CCCCCCCCCCCCCCCCC`, the values for the fold change in assay [1] (setting [3]) and in assay [1] (setting [4]) were 0.999 (inactive) and 1.31, respectively. The cell count in assay [1] (setting [5]) and in assay [1] (setting [6]) was 6430 each time. The fold fluorescence in assay [2] was 4.76 (inactive).

Turning to `CCCCCC(=O)/C=C/C=C\C/C=C\C/C=C\CCCC(=O)O`, the fold change in assay [1] (setting [3]) is 0.995 (inactive); in assay [1] (setting [4]), 1.32. Also, the cell count in assay [1] (setting [5]) is 6100; in assay [1] (setting [6]) it was 6140. Further, the fold fluorescence in assay [2] is 5.6 [at 1 µM] (inactive).

For the compound `CC[C@H]1[C@@H]2C=C[C@@H]3[C@H]4C/C=C\C(=O)NCCC[C@@H]5NC(=O)C(=C5O)C(=O)CC[C@@H]4C[C@@H]3[C@H]2C[C@H]1C`, the fold change in assay [1] (setting [3]) is 1.96 (inactive); in assay [1] (setting [4]), 0.587. Also, the cell count came to 636 in assay [1] (setting [5]) and 324 in assay [1] (setting [6]). Moreover, in assay [2], the fold fluorescence was 7.3 [at 104 µM] (inactive).

As for `C=CC1CN2CCC1C[C@@H]2[C@H](O)c1ccnc2ccc(OC)cc12` (stereo not given in full), the fold change in assay [1] (setting [3]) was 0.899 (inactive); in assay [1] (setting [4]) it was 1.42. Moreover, the cell count in assay [1] (setting [5]) was 4890; in assay [1] (setting [6]) it was 5440. For the same compound, the fold fluorescence in assay [2] was 5.27 [at 154.1 µM] (inactive).

As to `C=C[C@@]1(C)CC(=O)[C@]2(O)[C@@]3(C)[C@H](O)CCC(C)(C)[C@@H]3[C@H](O)[C@H](OC(C)=O)[C@@]2(C)O1`, the results for the fold change in assay [1] (setting [3]) and in assay [1] (setting [4]) were 0.854 (inactive) and 0.977, respectively. Further, the values for the cell count in assay [1] (setting [5]) and in assay [1] (setting [6]) were 5250 and 6150, respectively. Further, the fold fluorescence in assay [2] is 6.21 [at 121.8 µM] (inactive).

On to `CCCCCCCCCCC1=C(C)C(=O)C(OC)=C(OC)C1=O`, for which the fold change in assay [1] (setting [3]) was 0.94 (inactive); in assay [1] (setting [4]), 1.42. The cell count amounted to 3450 in assay [1] (setting [5]) and 3660 in assay [1] (setting [6]). The fold fluorescence in assay [2] was 4.65 [at 155.1 µM] (inactive).

As to `CCCCCCCCCCCCCCCCOC[C@H](CO)OC(C)=O`, the fold change in assay [1] (setting [3]) is 0.961 (inactive); in assay [1] (setting [4]) it was 1.5. Moreover, the figures for the cell count in assay [1] (setting [5]) and in assay [1] (setting [6]) were 5130 and 5340, respectively. Further, the fold fluorescence in assay [2] was 4.43 (inactive).

For the compound `CCCC[C@@H](C=O)NC(=O)[C@H](CC(C)C)NC(=O)[C@H](CC(C)C)NC(C)=O` (Ac-Leu-Leu-[Nle]-aldehyde), the fold change in assay [1] (setting [3]) was 0.909 (inactive); in assay [1] (setting [4]), 1.22. Moreover, the cell count in assay [1] (setting [5]) is 1540; in assay [1] (setting [6]), 1700. The fold fluorescence in assay [2] was 4.19 [at 130.4 µM] (inactive).

Regarding `COC(=O)CNC(=O)C(=O)OC`, the fold change in assay [1] (setting [3]) was 0.976 (inactive); in assay [1] (setting [4]) it was 1.36. In addition, the results for the cell count in assay [1] (setting [5]) and in assay [1] (setting [6]) were 6040 and 6190, respectively. The fold fluorescence in assay [2] is 3.39 (inactive).

With `NC1=NC2C(N=C(Br)N2C2O[C@H]3COP(=O)(O)O[C@@H]3[C@@H]2O)C(=O)N1` (stereo not given in full), the fold change was 0.962 (inactive) in assay [1] (setting [3]) and 1.29 in assay [1] (setting [4]). In addition, the cell count turned out to be 6370 in assay [1] (setting [5]) and 6620 in assay [1] (setting [6]). Also, the fold fluorescence in assay [2] is 4.24 [at 117.3 µM] (inactive).

Regarding `CCC(C)[C@@H](CO[C@@H](Cc1ccccc1)C(=O)N[C@@H](CCS(C)(=O)=O)C(=O)OC(C)C)NC[C@@H](N)CS` (stereo not given in full), the fold change in assay [1] (setting [3]) was 0.946 (inactive); in assay [1] (setting [4]), 1.27. Moreover, the cell count in assay [1] (setting [5]) was determined as 3500; in assay [1] (setting [6]), 3700. For the same compound, in assay [2], the fold fluorescence was 3.05 [at 89.3 µM] (inactive).

As for `Clc1ccc2ncnc(NCc3ccc4c(c3)OCO4)c2c1`, the figures for the fold change in assay [1] (setting [3]) and in assay [1] (setting [4]) were 0.968 (inactive) and 1.41, respectively. Moreover, the cell count in assay [1] (setting [5]) came to 3640; in assay [1] (setting [6]) it was 3760. Also, the fold fluorescence in assay [2] is 6.11 [at 159.4 µM] (inactive).
